Sampled rows, rich in hits. Any-hit rate of the full collection: about 4%.
RecA intein inh: Mtb RecA intein splicing inhibitors, primary screen, biochemical, fluorescence, HTS | inhibition, % (test concentration not listed) | cell-free RecA intein splicing | actives 0.75% (n = 290,000) | AID 2221, 2009 | Protein RecA (Mycobacterium tuberculosis (strain ATCC 25618 / H37Rv)), P9WHJ3; in the data active means inhibition above about 30%; inconclusive means no clear call, values can overlap the other calls;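 further: 0% = vehicle wells and 100% = reference inhibitor control wells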
Mtb UGM inh: M. tuberculosis UGM enzyme inhibitors, primary screen, biochemical, fluorescence polarization, single point | UDP-galactopyranose mutase (Mycobacterium tuberculosis (strain ATCC 25618 / H37Rv)), … | purified UGM, fluorescence polarization probe displacement | inhibition, % at 10 µM | actives 0.06% (n = 320,000) | AID 504406, 2011; in the data active means inhibition above about 10%, passing the limit was not always enough; inconclusive means no clear call, values can overlap the other calls
Target sequence (P9WIQ1 whole entry, looked up): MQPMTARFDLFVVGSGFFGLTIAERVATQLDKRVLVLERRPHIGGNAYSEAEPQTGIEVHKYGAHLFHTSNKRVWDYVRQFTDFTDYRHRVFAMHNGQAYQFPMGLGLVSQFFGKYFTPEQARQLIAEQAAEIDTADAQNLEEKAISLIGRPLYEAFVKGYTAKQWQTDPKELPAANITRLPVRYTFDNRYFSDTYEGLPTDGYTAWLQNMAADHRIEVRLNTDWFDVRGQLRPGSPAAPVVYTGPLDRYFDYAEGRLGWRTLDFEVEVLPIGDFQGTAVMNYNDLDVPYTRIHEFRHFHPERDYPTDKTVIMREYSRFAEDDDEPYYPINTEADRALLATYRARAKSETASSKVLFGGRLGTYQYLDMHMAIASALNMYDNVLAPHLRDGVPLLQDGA
Mtb FBA inh: Mtb FBA enzyme inhibitors, primary screen, biochemical, fluorescence, strain H37Rv; purified M. tuberculosis FBA, fluorescence read-out; actives 2.3% (n = 360,000); inhibition, % at 1 µM; AID 588726, 2011; in the data active means inhibition above about 27%;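 further: 0% = vehicle and 100% = reference inhibitor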
Mtb betalactam: beta-lactam sensitization of Mtb H37Rv, H37Rv; M. tuberculosis H37Rv growth with meropenem, percent inhibition; inhibition, % at 25 µM; actives 0.27% (n = 330,000); AID 434955, 2010; call rule not given here;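 further: growth measured after seven days incubation then overnight dye step; 0% = bacteria only wells and 100% = bacteria with antibiotic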
GDH-TPI inh: GDH-TPI coupling enzyme inhibitors, primary screen, artefact control for M. tuberculosis FBA inhibitor project, biochemical, absorbance, full deck. inhibition, % at 4.8 µM. GDH-TPI coupled enzyme counterscreen, NADH absorbance. actives 1.2% (n = 360,000); in the data active means inhibition above about 30%;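 further: 0% = DMSO wells and 100% = wells lacking the enzyme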
Rv3671c protease: Rv3671c serine protease inhibitors, primary screen, biochemical, fluorescence polarization, M. tuberculosis H37Rv; inhibition, % at 5.96 µM; actives 0.048% (n = 320,000); AID 2606, 2010; in the data active means inhibition above about 38%;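 further: extracellular domain of Rv3671c used as enzyme; 0% = enzyme with DMSO and 100% = no enzyme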
Starred values were filed as active, the others as inactive; i = inactive; u = inconclusive; x = no result shown; + = active, no number.

SMILES	RecA intein inh	Mtb UGM inh	Mtb FBA inh	Mtb betalactam	GDH-TPI inh	Rv3671c protease
CCCCn1c(=NC(C)=O)c(C#N)cc2c(=O)n3cccc(C)c3nc21	-2	-3	102*	1	0	15
CN(C)c1ccc(C=NN2C(=O)CSC2=S)c(Cl)c1	x	x	-7	x	36*	x
COC(=O)C1=CNC=C(C(=O)OC)C1c1cccc(OC)c1	-45	1	195*	-10	4	6
Cc1cc[n+](-c2[nH]c(=O)sc2/C=N/NC([S-])=Nc2ccccc2)cc1C	-2	x	-6	-4	52*	-10
Cc1c(C(=O)N/N=C/c2ccc(O)cc2)sc(=S)n1C	-1	-3	-3	3	43*	-15
CCNC(=O)C1(C)CCN(C(=O)c2c(F)ccc(C)c2F)C1 (stereo unspecified)	x	x	-3	x	4	x
Cc1ccc(/C=N/NC(=O)c2c[nH]c3ccccc23)s1	-4	-3	-1	26	49*	0
COc1cc2c(cc1OC)-c1cc(NC3CCCCCC3)nc(=O)n1CC2	4	0	15	5	31*	-9
COc1ccc(C(=O)O)cc1S(=O)(=O)Nc1ccccc1-c1ccccc1	x	-1	-2	-2	-4	7
CC(C)CCNc1nc(N)c([N+](=O)[O-])c(NCCO)n1	1	-1	3	-4	50*	-1
CC(C)CC(=O)Nc1nc(-c2ccc(S(=O)(=O)N3CCOCC3)cc2)cs1	-2	x	31*	x	-1	x
COCCNc1nc(Oc2cccc3ccccc23)c2sccc2n1	x	x	0	x	4	x
Cc1c(NC(=S)N/N=C/c2ccc(Br)cc2)c(=O)n(-c2ccccc2)n1C	-3	2	0	-6	18	3
C/C(=C\C(=O)c1ccc(C)cc1)NCc1ccc(F)cc1	1	3	0	-7	22	-1
O=C1CCNc2cc3ccccc3cc21	-31	2	23	12	6	6
CC(C)(C)S(=O)(=O)N1C[C@H]2CC/C=C\C/C=C\2[C@@H]1CCO	x	x	-1	x	-7	x
CC(/C=N/NC(=O)c1nnn(-c2nonc2N)c1C(C)C)=C\c1ccco1	12	0	5	-12	37*	3
COCCN(CCOC)Cc1cc(=O)oc2cc(C)ccc12	x	x	-3	x	x	x
COc1ccc(-c2cn3cccnc3n2)cc1NC(=O)C(C)C	-4	0	25	0	34*	1
O=C1c2ccccc2NC(c2ccccc2)N1/N=C/c1ccccc1 (stereo unspecified)	4	-2	7	-5	1	-2
Cc1c(C)c2c(OCC(=O)NCC(=O)NCC(=O)O)cc3c(c2oc1=O)CCC(C)(C)O3	0	-1	+	9	12	-5
Cc1cc(=O)oc2c(N)nccc12	x	x	22	x	x	x
Cc1onc(-c2ccccc2)c1-c1nc2cc(Cl)ccc2c(=O)o1	36*	3	3	-5	-6	-6
CCCC[n+]1c2ccccc2cc2ccccc21	-158	-1	11	-6	-17	-4
N#CC1=C(N)n2c(s/c(=C\c3ccco3)c2=O)=C(C#N)C1c1ccco1 (stereo unspecified)	4	3	-1	-8	33*	8
SMILES	RecA intein inh	Mtb UGM inh	Mtb FBA inh	Mtb betalactam	GDH-TPI inh	Rv3671c protease
CCOCC(=O)Nc1cc(-c2cn3cccnc3n2)ccc1C	-8	-3	+	-13	14	3
O=C(/C=C/c1ccccc1Cl)Nc1cccc(S(=O)(=O)NC2=NCCCCC2)c1	6	-1	-1	-1	0	-43
COc1cccc(C2Nc3ccccc3NC3=C2C(=O)CC(C)(C)C3)c1OC (stereo unspecified)	-1	-2	2	2	35*	-8
FC(F)(F)c1ccc(C2[C@H]3CN(Cc4ccc(-c5ccccc5)cc4)[C@H](c4ccccc4)C34CC2(c2cccnc2)C4)cc1 (stereo partly specified)	3	1	x	-6	x	-3
Clc1ccc(-c2ccc(C=Nc3ccc(N4CCOCC4)cc3)o2)cc1	-6	3	-4	96	32*	-30
O=C(O)c1ccc(N(c2ccccc2)c2ccccc2)cc1	x	0	+	13	15	4
O=c1c(O[C@@H]2O[C@H](CO)[C@@H](O)[C@H](O)[C@H]2O)c(-c2ccc(O)cc2)oc2cc(O)cc(O)c12	x	3	4	-1	37*	3
Cc1ccc(-c2cc(C(=O)n3cnc4ccccc43)c3ccccc3n2)cc1C	10	2	50*	29	8	-2
N#Cc1nc(-c2ccccc2F)oc1NCCc1ccccc1	-1	2	122*	67	-5	-8
COc1ccc(N2CCN(C(CNC(=O)C(=O)NCC(OC)OC)c3ccco3)CC2)cc1 (stereo unspecified)	2	1	-2	5	-3	-2
CN(C)S(=O)(=O)c1ccc(C(=O)OCC(=O)c2csc(N3CCCCC3)n2)cc1	x	-2	-1	0	18	6
Nc1c(Cl)ncnc1N/N=C/c1ccccn1	x	-2	x	100	x	-12
Cc1c(NCc2cc(Cl)cc(Cl)c2O)c(=O)n(-c2ccccc2)n1C	-4	0	4	0	-3	7
CC1(C)Cc2c(C#N)c(NC3CCCCC3)nc(-c3ccco3)c2CO1	-13	-1	15	3	10	1
O=C(/C=C/c1cccnc1)/C=C/c1cccnc1	x	x	0	x	33*	x
Cc1cccn2c(=O)c3cc(S(=O)(=O)c4ccc(F)cc4)c(=N)n(Cc4ccco4)c3nc12	-28	5	116*	-5	0	-10
CCOC(=O)c1sc(=S)n(C)c1NC(=O)c1ccccc1	1	0	-2	5	36*	-4
CCOC(=O)c1[nH]c2ccc(OC)cc2c1NC(=O)CCN1CCC(C)CC1	0	-3	x	-16	x	-3
O=c1oc2c(CN3CCCCC3)c(O)ccc2cc1-c1nc2ccccc2[nH]1	x	x	2	x	-4	x
Cc1cccc(/C=N/NC(=O)c2ccc(NC(=O)c3cccc(Cl)c3)cc2)n1	2	-2	2	2	12	-17
Nc1nc(NCc2ccccc2)nc(NCc2ccccc2)c1[N+](=O)[O-]	-3	-2	0	2	14	-7

Bioassay records (PubChem BioAssay)
